From PubChem BioAssay (Tox21)
Records with an inconclusive call do not appear. Calls of active or inactive are those of the source. Unless noted, the call rests on the fitted dose curve; in most records, active means well fitted curve in the direction sought with a large enough effect in the repeat runs; inconclusive means weak or mixed curves; inactive means flat fitted curve, though single readings scatter.

What was measured:
[1] = qHTS assay to test for compound auto fluorescence at 535 nm (green) in HEK293 cells (AID 720680)
[2] = qHTS assay to test for compound auto fluorescence at 460 nm (blue) in HEK293 cell free culture (AID 720681)
Summary of the method: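 Compounds were added to cell-free DMEM with 10% FBS and fluorescence read directly. The blue channel used 405 nm excitation and 460 nm emission, with triamterene as the reference fluorophore.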

[3] = qHTS assay to test for compound auto fluorescence at 535 nm (green) in HEK293 cell free culture (AID 720682)
Summary of the method: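 Fluorescein serves as the green reference fluorophore; each compound's intrinsic emission at 535 nm (excitation 485 nm) is reported as an equivalent amount of that dye, measured in serum-containing DMEM without cells.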

[4] = qHTS assay to test for compound auto fluorescence at 590 nm (red) in HEK293 cell free culture (AID 720683)
Summary of the method: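 Cell-free wells of DMEM with 10% FBS received compound, and intrinsic fluorescence was read at excitation/emission 540/590 nm. Values expressed as equivalence to Rose Bengal sodium.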

[5] = qHTS assay to test for compound auto fluorescence at 460 nm (blue) in HepG2 cell free culture (AID 720685)
Summary of the method: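 Cell-free plates of MEM plus 10% FBS received 23 nL compound or DMSO vehicle; blue-channel (405/460 nm) intensity scored against triamterene as reference fluorophore.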

[6] = qHTS assay to test for compound auto fluorescence at 535 nm (green) in HepG2 cell free culture (AID 720686)
[7] = qHTS assay to test for compound auto fluorescence at 460 nm (blue) in HepG2 cells (AID 720687)
Summary of the method: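 HepG2 cells in MEM with 10% FBS, attached overnight at 37 C, were exposed to compound or DMSO for 1 hr at 37 C, 5% CO2. Blue fluorescence was read at 405/460 nm, with triamterene as reference fluorophore.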

[8] = molecular target: Glucocorticoid receptor (Homo sapiens) (UniProt P04150); experiment: qHTS assay to identify small molecule agonists of the glucocorticoid receptor (GR) signaling pathway (AID 720691; active means well fitted activation curve with a large enough effect in the signal ratio in the repeat runs, not every such curve was filed as active; the % refers to the signal ratio)
Chain of Glucocorticoid receptor (Homo sapiens) (P04150 whole entry, looked up): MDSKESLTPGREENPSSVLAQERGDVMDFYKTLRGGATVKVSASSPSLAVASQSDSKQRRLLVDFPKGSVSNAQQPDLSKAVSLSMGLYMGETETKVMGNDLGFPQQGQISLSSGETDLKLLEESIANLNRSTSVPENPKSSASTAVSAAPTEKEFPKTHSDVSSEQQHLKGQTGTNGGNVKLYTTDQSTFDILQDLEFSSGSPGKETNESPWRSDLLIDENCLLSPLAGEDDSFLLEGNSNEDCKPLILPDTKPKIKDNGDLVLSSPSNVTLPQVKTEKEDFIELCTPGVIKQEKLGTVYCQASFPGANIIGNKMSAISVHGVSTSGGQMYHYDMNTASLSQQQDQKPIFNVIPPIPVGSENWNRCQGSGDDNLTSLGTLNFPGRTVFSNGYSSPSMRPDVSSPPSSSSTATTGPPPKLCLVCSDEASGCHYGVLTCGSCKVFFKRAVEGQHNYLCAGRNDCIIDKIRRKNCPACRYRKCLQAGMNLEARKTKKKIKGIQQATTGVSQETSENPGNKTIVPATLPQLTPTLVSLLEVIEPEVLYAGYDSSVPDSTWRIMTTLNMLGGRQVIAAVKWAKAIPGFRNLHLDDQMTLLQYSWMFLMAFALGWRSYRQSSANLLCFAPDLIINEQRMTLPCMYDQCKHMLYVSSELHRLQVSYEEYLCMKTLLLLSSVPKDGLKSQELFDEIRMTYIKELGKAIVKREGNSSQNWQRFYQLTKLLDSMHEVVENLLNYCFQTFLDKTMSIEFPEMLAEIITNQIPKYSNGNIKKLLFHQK
Summary of the method: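 Compounds in DMSO, alongside positive controls, were added to GR-bla HeLa reporter cells and incubated 18 h at 37 C; GRE-driven beta-lactamase was detected by fluorescence after 2 h with FRET substrate at room temperature.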

[9] = molecular target: Glucocorticoid receptor (Homo sapiens) (UniProt P04150); experiment: qHTS assay to identify small molecule antagonists of the glucocorticoid receptor (GR) signaling pathway (AID 720692; active means well fitted inhibition curve with a large enough effect in the signal ratio in the repeat runs, not every such curve was filed as active; the % refers to the signal ratio)
Summary of the method: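 In a 1536-well cell format, compounds were added 4 h after seeding GR-bla HeLa cells, together with dexamethasone at 5 nM final; reporter activity was measured by FRET-substrate fluorescence following 18 h at 37 C.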

[10] = qHTS assay to test for compound auto fluorescence at 590 nm (red) in HepG2 cell free culture (AID 720684)
Summary of the method: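 Auto fluorescence equivalency versus Rose Bengal sodium, red channel Ex/Em 540/590 nm; compounds in cell-free MEM/10% FBS; DMSO vehicle control.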
On the % scale 0 is the no-effect control and ±100 the full control effect.

CC(C)CCC(=O)CCC(C)C
inactive: outcome [1] | outcome [2] | outcome [3] | outcome [4] | outcome [5] | outcome [6] | outcome [7] | Potency [8]

CNC(=O)NC
inactive: outcome [1] | outcome [2] | outcome [3] | outcome [4] | outcome [5] | outcome [6] | outcome [7] | Potency [8]

C=C(C)C(=O)OC
inactive: outcome [1] | outcome [2] | outcome [3] | outcome [4] | outcome [5] | outcome [6] | Potency [8]

CCCCOC(=O)C(=O)OCCCC
inactive: outcome [1] | outcome [2] | outcome [3] | outcome [4] | outcome [5] | outcome [6] | outcome [7] | Potency [8]

CCN(CCC#N)c1ccccc1
inactive: outcome [1] | outcome [2] | outcome [3] | outcome [4] | outcome [5] | outcome [6] | Potency [8] | outcome [9]

COc1cc([N+](=O)[O-])ccc1N
inactive: outcome [1] | outcome [2] | outcome [3] | outcome [4] | outcome [5] | outcome [6] | outcome [7] | Potency [8] | outcome [9]

CC(=O)Nc1ncc([N+](=O)[O-])s1
inactive: outcome [1] | outcome [2] | outcome [3] | outcome [4] | outcome [5] | outcome [6] | Potency [8]

CO[Si](CCCCl)(OC)OC
inactive: outcome [1] | outcome [2] | outcome [3] | outcome [4] | outcome [5] | outcome [6] | outcome [7] | Potency [8] | outcome [9]

CCC1Nc2cc(Cl)c(S(N)(=O)=O)cc2S(=O)(=O)N1 (stereo not drawn)
inactive: outcome [1] | outcome [2] | outcome [3] | outcome [4] | outcome [5] | outcome [6] | outcome [7]

O=CO
inactive: fluorescence, % of fluorescein [1] -0.109% [at 9.17 µM] | fluorescence, % of fluorescent control [2] -0.189% [at 9.17 µM] | activity change [3] -0.0948% [at 9.17 µM] | fluorescence, % of fluorescent control [4] -0.0633% [at 9.17 µM] | fluorescence, % of fluorescent control [5] -0.136% [at 9.17 µM] | fluorescence, % of fluorescein control [6] -0.0013% [at 9.17 µM] | fluorescence, % of fluorescent control [7] 0.0876% [at 9.17 µM]

CCOc1ccc(NC(=O)OC(C)C)cc1OCC
inactive: outcome [1] | outcome [2] | outcome [3] | outcome [10] | outcome [6] | outcome [7] | Potency [8] | outcome [9]

CN(C)CCCNCCC#N
inactive: outcome [1] | outcome [2] | outcome [3] | outcome [10] | outcome [5] | outcome [6] | outcome [7]

CCOC(=O)CC(CC(=O)OCC)(OC(C)=O)C(=O)OCC
inactive: outcome [1] | outcome [2] | outcome [4] | outcome [10] | outcome [5] | outcome [6]

CCCCCCCC/C=C\CCCCCCCC(=O)OC[C@@H](O)[C@H]1OC[C@H](O)[C@H]1O
inactive: outcome [1] | outcome [2] | outcome [3] | outcome [10] | outcome [5] | outcome [6] | outcome [7] | Potency [8] | outcome [9]

CC(=O)OC(C)(C)Cc1ccccc1
inactive: outcome [1] | outcome [2] | outcome [3] | outcome [10] | outcome [5] | outcome [6] | outcome [7]

COc1ccc(/C=N/NC(=O)c2ccncc2)cc1OC
inactive: outcome [1] | outcome [2] | outcome [3] | outcome [10] | outcome [5] | outcome [6] | Potency [8] | outcome [9]

CC(=O)OC(C(=O)c1ccccc1)c1ccccc1 (stereo not drawn)
inactive: outcome [1] | outcome [2] | outcome [3] | outcome [4] | outcome [6] | Potency [8]

COc1cccc2sc(N)nc12
inactive: outcome [1] | outcome [2] | outcome [3] | outcome [10] | outcome [5] | outcome [6] | outcome [7]

O=C(O)/C=C/c1ccccc1
inactive: outcome [1] | outcome [2] | outcome [3] | outcome [10] | outcome [5] | outcome [6] | outcome [7] | Potency [8] | outcome [9]

CCCCCCCCCCCCC
inactive: outcome [1] | outcome [2] | outcome [3] | outcome [10] | outcome [5] | outcome [6] | outcome [7] | Potency [8] | outcome [9]

Oc1ccccc1Cc1ccccc1O
inactive: outcome [1] | outcome [2] | outcome [3] | outcome [10] | outcome [5] | outcome [6] | Potency [8] | outcome [9]

O=P(O)(O)OCC(O)CO (stereo not drawn)
inactive: outcome [1] | outcome [2] | outcome [3] | outcome [10] | outcome [5] | outcome [6] | outcome [7]

O=S1(=O)CCCC1
inactive: outcome [1] | outcome [2] | outcome [4] | outcome [10] | outcome [5] | outcome [6]

CCC(=O)OCCC(C)CCC=C(C)C (stereo not drawn)
inactive: outcome [1] | outcome [2] | outcome [3] | outcome [10] | outcome [5] | outcome [6] | outcome [7]

CCCCC(C)C(=O)O (stereo not drawn)
inactive: outcome [1] | outcome [2] | outcome [4] | outcome [10] | outcome [5] | outcome [6]
